Screening results deposited in PubChem by Buhrlage Lab, Dana-Farber Cancer Institute and Novartis Institutes for BioMedical Research (Cambridge, Mass).
USP30 block: inhibitors of human USP30 deubiquitinase. Q70CQ3. purified USP30, Ub-rhodamine cleavage fluorescence. inhibition, % at 25 µM. 47,000 compounds, 5.3% hits
USP17 block: human USP17-like deubiquitinase inhibition; A8MUK1; purified USP17, Ub-rhodamine cleavage fluorescence, 3 h; inhibition, % at 50 µM; 47,000 compounds, 6.5% hits
USP8 inh: blocks human USP8 ubiquitin-rhodamine cleavage. P40818. purified USP8, Ub-rhodamine cleavage fluorescence, 30 min. inhibition, % at 20 µM. 47,000 compounds, 4.2% hits
Target sequence (P40818 whole entry, looked up): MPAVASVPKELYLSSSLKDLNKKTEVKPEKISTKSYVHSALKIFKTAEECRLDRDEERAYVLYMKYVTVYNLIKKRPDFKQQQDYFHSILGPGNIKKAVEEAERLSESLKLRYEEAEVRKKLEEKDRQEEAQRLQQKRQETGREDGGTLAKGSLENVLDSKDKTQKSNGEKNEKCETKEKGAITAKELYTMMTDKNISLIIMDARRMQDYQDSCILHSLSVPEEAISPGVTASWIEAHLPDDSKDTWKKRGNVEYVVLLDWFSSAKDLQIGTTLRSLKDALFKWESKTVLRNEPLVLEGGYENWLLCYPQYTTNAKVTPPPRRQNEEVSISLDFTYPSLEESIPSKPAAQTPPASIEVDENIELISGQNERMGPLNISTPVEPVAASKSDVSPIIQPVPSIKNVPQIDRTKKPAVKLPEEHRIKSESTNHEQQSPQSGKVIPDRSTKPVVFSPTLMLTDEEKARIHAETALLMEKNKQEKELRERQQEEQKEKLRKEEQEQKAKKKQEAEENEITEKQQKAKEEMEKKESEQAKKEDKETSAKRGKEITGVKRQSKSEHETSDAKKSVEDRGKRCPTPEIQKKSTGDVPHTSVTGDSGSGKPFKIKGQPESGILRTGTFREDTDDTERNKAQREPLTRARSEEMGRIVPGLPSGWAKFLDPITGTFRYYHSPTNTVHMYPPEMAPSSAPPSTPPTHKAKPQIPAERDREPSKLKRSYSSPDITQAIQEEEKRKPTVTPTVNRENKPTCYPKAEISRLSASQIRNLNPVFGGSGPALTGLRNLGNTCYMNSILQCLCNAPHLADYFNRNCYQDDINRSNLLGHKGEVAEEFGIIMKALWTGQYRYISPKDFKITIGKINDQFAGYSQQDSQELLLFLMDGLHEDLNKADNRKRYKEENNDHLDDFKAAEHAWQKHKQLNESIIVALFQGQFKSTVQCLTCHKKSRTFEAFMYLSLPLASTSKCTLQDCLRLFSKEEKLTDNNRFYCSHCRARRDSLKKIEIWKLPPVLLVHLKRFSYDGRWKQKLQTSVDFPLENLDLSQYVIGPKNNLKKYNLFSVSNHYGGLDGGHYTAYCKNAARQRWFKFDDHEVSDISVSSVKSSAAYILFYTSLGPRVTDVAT
The depositor's hits bear a star; i = inactive; . = no result given. The list is not random: actives were taken first. Their share in the collection is about 12%. Rule as the data show it: active = inhibition above about 30%; inactive = the rest.

SMILES | USP30 block | USP17 block | USP8 inh
Cc1ccc(C(=O)OC(C)C(=O)Nc2sccc2C(N)=O)cc1C (configuration not stated) | -93 | -31 | -1
CCn1c(C2CCN(S(=O)(=O)c3ccc4c(c3)CC(=O)N4C)C2)nc2cccnc21 (configuration not stated) | -8 | -3 | -3
COc1ccc(NC(=O)CS(=O)(=O)c2[nH]c(-c3ccc(C)cc3)nc2-c2ccccc2)cc1Cl | 60* | 21 | 7
O=C(NC1CCCc2ccccc21)c1ccc(-c2ccccc2)cc1 (configuration not stated) | -37 | -13 | 6
O=C(O)c1ccccc1-c1ccccc1C(=O)N1CCOCC1 | 5 | 3 | 3
O=C(Cc1ccccc1)Nc1oc2ccccc2c(=O)c1-c1ccc2c(c1)OCO2 | 32* | 24 | 25
O=C(COc1ccc(C(=O)c2ccccc2)cc1)Nc1ccc2c(c1)OCO2 | 15 | 0 | -18
Cc1ccc(NC(=O)c2nc3ccccc3nc2N2CCN(C)CC2)cc1 | 22 | 4 | 19
CCCCCCCC/C=C\CCCCCCCC(=O)O | 17 | 22 | 4
Cc1cc(-c2nccn2C)nc(C2CCN(C(=O)c3ccccn3)CC2)n1 | 15 | 2 | 11
CC1CCCN(CCCNC(=O)C2CCN(c3nc4cccnc4n(C)c3=O)CC2)C1 (configuration not stated) | -32 | -8 | -25
CCC(C)c1ccc(N(C(=O)c2ccco2)C(C(=O)NC2CCCC2)c2ccc(N3CCOCC3)cc2)cc1 (configuration not stated) | 48* | 12 | 11
O=C(Cn1c(CN2CCCCC2)nc2sc3c(c2c1=O)CCCC3)N1CCc2ccccc21 | -325 | 4 | -20
COCCn1cnc2c1c(=O)n(CC(=O)NCc1ccc(F)cc1)c(=O)n2Cc1ccccc1 | 11 | 25 | 7
O=S(=O)(c1ccc(F)cc1)N1CCc2cc3ccccc3nc21 | . | 21 | -6
COc1ccccc1CNC(=O)C1c2ccccc2C(=O)N1Cc1ccc(C)cc1 (configuration not stated) | 86* | 75* | 27
Cc1ccc(C(=O)c2cn(CC(=O)Nc3ccc(Cl)cc3)c3ccc(F)cc3c2=O)cc1 | -219 | -26 | 60*
CC(=O)O[C@H]1CC[C@]2(C)[C@H]3C(=O)C=C4[C@@H]5C[C@@](C)(C(=O)O)CC[C@]5(C)CC[C@@]4(C)[C@]3(C)CC[C@H]2C1(C)C | 5 | 7 | 8
O=C(NCc1ccccc1)C(c1ccc(F)cc1)N(C(=O)CCN1CCc2ccccc21)c1ccc2c(c1)OCO2 (configuration not stated) | -301 | -42 | 40*
Cc1cccc(C(=O)N2CCCC(Cc3cncc(-c4cnc(C)n4C)n3)C2)n1 (configuration not stated) | 5 | -3 | -5
Cn1c(=O)c(C(=O)Nc2cccc(F)c2)cc2cccnc21 | -11 | 0 | 5
COc1ccc(CCNC(=O)CCn2c(=O)c3ccccc3n(Cc3ccc(C)cc3)c2=O)cc1OC | 64* | 43* | 21
Cc1ccccc1C(=O)N1CCC2(CC1)OCCN2S(=O)(=O)c1ccccc1 | -13 | 0 | 0
O=C(COC(=O)C1(c2ccccc2F)CCCC1)Nc1ccc2c(c1)OCO2 | 37* | 41* | 44*
Cc1ccc(NC(=O)c2ccc3c(c2)N(S(C)(=O)=O)CC3)cc1 | 14 | 51* | 2
SMILES | USP30 block | USP17 block | USP8 inh
CCn1c(=O)c(C(=O)NCc2cccc(Cl)c2)nc2cccnc21 | -4 | . | -41
CCc1nc(SCC(=O)Nc2ccc(Cl)c(Cl)c2)c2oc3ccccc3c2n1 | 18 | 25 | -241
O=C(Nc1cnc(-c2cccc(Cl)c2)nc1)C1CCC1 | 22 | 10 | 30*
O=[N+]([O-])c1ccc2[nH]cc(S(=O)(=O)Nc3ccc(F)cc3F)c2c1 | 2 | 6 | -54
Cc1ccc(S(=O)(=O)c2cnc3ccc(C)cc3c2Nc2ccc(C)c(C)c2)cc1 | 5 | -13 | 8
CN1C(=O)c2ccccc2C(C(=O)Nc2nc3ccccc3s2)C1c1cccs1 (configuration not stated) | -15 | 37* | -25
COc1cccc2cc(C(=O)N3CCc4nc(NC(=O)C5CCCO5)sc4C3)oc12 (configuration not stated) | -8 | 34* | -22
COc1ccc(-c2cn3c4c(=O)n(C)c(=O)n(C)c4nc3n2CC(O)c2ccccc2)cc1 (configuration not stated) | 21 | -4 | -74
CCCc1cc(=O)[nH]c(N2CCN(c3ccccc3OC)CC2)n1 | 21 | 1 | 1
N#Cc1cccc(NC(=O)CN2CCn3c(cnc3C(F)(F)F)C2=O)c1 | 10 | 18 | 24
CN(C)c1ccc(C2N(C)c3ccccc3-c3nc4ccccc4n32)cc1 (configuration not stated) | -295 | -55 | -11
COc1cccc(NC(=O)CN2C(=O)CCc3ccccc32)c1 | 13 | 4 | 2
CC(=O)Nc1ccc(NC(=O)Cc2csc(COc3ccc(C)cc3)n2)cc1 | . | 52* | 5
Cc1ccc(NC(=O)COc2ccccc2/C=C2/NC(=O)N(Cc3ccc(F)cc3)C2=O)cc1 | 45* | 29 | 24
O=C(NCc1ccc(F)cc1)Nc1cccc2ccccc12 | 40* | 40* | 71*
CCn1cnc2cc(NCc3cc(OC)c(OC)c(OC)c3)ccc21 | 11 | 3 | 12
CC1CCN(Cc2nc(-c3ccc(N4CCCCC4)nc3)no2)CC1 | 2 | 9 | 15
O=C(CN1C(=O)c2ccccc2Sc2ccc(C(=O)N3CCCC3)cc21)Nc1ccccc1Cl | -140 | 52* | 5
COC(=O)CN1C(c2cc(OC)c(OC)c(OC)c2)=Nc2ccc(Cl)cc2C1c1ccccc1 (configuration not stated) | 6 | 1 | 5
C[C@H](NCC1C(=O)O[C@@H]2C[C@@]3(C)CCC[C@H](C)C3=C[C@H]12)c1ccccc1 (some centres not stated) | 16 | 0 | -11
O=C(CN1C(=O)CSCC1=O)Nc1ccc(F)cc1 | -1 | -1 | -6
Nc1c(C(=O)Nc2ccc3c(c2)OCO3)sc2nc(-c3cccnc3)ccc12 | -2 | 61* | -27
CCOc1ccc(NC(=O)C2C3C=CC4(O3)C2C(=O)N(Cc2ccc3c(c2)OCO3)C4C(=O)NC2CCCCC2)cc1 (configuration not stated) | 15 | 11 | 24
CCN1CC[C@@]2(C(=O)Nc3ccccc3)CCN(C(=O)c3ccncn3)CC[C@@H]12 | -2 | 0 | 15
O=c1c2oc3ccccc3c2ncn1CCCn1ccnc1 | 17 | -13 | 16
SMILES | USP30 block | USP17 block | USP8 inh
COCCNc1nc(C)nc2c1oc1ccccc12 | -14 | -23 | 1
CC(C)CC1Nc2ccc(C(=O)NCCCN3CCCC3)cc2NC1=O (configuration not stated) | 5 | 38* | 85*
COc1ccc(-c2cncc(-c3cc(N(C)Cc4ccccc4)nc(-c4ccccc4)n3)c2)cc1 | -6 | -20 | 11
CCc1nc(SCc2ccccc2C)c2oc3ccccc3c2n1 | 32* | 29 | 5
Cc1ccc(NC(=O)Cn2cc(S(=O)(=O)N3CCCCCC3)ccc2=O)c(C)c1 | 29 | 29 | -8
Cc1ccc(C)c(NC(=O)CSc2nnc(N3CCOCC3)c3ccccc23)c1 | 15 | 2 | 0
COc1ccc(-c2cc(N3CCN(C(=O)c4ccccn4)CC3)n[nH]2)cc1 | -23 | -10 | -7
